Data: PubChem BioAssay (EPA / NIEHS)
Several values for one entry are separate records, joined by “and”; a condition that tells them apart may be missing. Equal entries are not always repeated. A structure can be active in one record and inactive in another. Activity calls are given as the source filed them. Rule for the calls: active = hit-call score of the fitted dose curve at least 0.9, where 1 is the maximum; inactive = score below 0.9.

Tests used:
[1] = read-out: Intercellular Adhesion Molecule 1 (ICAM1), ICAM1 (gene 3383); experiment: BSK_BF4T_ICAM1: BioMAP Diversity Plus: BF4T Assay for Intercellular Adhesion Molecule 1 (ICAM1) Biomarker Activity (AID 2284260); details: primary human bronchial epithelial cells with fibroblasts
Outline: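 ICAM-1 levels measured by ELISA after 24 h chemical treatment of bronchial epithelial cell/dermal fibroblast co-cultures, read against DMSO baseline. Overt cytotoxicity checked in parallel cultures by sulforhodamine B staining.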

[2] = read-out: Interleukin-8 (IL8), CXCL8 (gene 3576); experiment: BSK_MyoF_IL8: BioMAP Diversity Plus: MyoF Assay for Interleukin-8 (IL8) Biomarker Activity (AID 2284261); details: primary human lung fibroblasts
Outline: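 Lung fibroblasts (human primary) → chemical exposure → 24 h → IL-8 measured by ELISA. Signal increase scored versus DMSO control.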

[3] = read-out: Interleukin-8 (IL8), CXCL8 (gene 3576); experiment: BSK_BF4T_IL8: BioMAP Diversity Plus: BF4T Assay for Interleukin-8 (IL8) Biomarker Activity (AID 2284263); details: primary human bronchial epithelial cells with fibroblasts
Outline: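 Human bronchial epithelial cells with dermal fibroblasts co-culture; IL-8 measured by ELISA 24 hours after dosing, fitted vs DMSO. Cytotoxicity tracked in parallel cultures by SRB total-protein staining.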

[4] = read-out: Interleukin-1 alpha (IL1a), IL1A (gene 3552); experiment: BSK_BF4T_IL1a: BioMAP Diversity Plus: BF4T Assay for Interleukin-1 alpha (IL1a) Biomarker Activity (AID 2284264); details: primary human bronchial epithelial cells with fibroblasts
Outline: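 ELISA read-out of IL-1α from bronchial epithelial cell/dermal fibroblast co-cultures 24 h after compound addition. Increases scored against DMSO negative control. Cytotoxicity monitored by sulforhodamine B staining of parallel cultures.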

Decorin, DCN (gene 1634) = experiment: BSK_MyoF_Decorin: BioMAP Diversity Plus: MyoF Assay for Decorin Biomarker Activity (AID 2284265); details: primary human lung fibroblasts
Outline: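 ELISA readout of decorin, 24 h post-dosing; primary human lung fibroblast (MyoF) culture; gain-of-signal fit vs DMSO baseline.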

KRT18 (gene 3875) = experiment: BSK_BF4T_Keratin818: BioMAP Diversity Plus: BF4T Assay for Keratin 818 Biomarker Activity (AID 2284266); details: primary human bronchial epithelial cells with fibroblasts
Outline: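 Keratin 8/18 levels quantified by ELISA after 24 h chemical treatment of bronchial epithelial cell/dermal fibroblast co-cultures, fitted in positive direction relative to DMSO. Parallel SRB staining tracks overt cytotoxicity.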

[5] = BSK_MyoF_SRB: Viability Assessment in the BioMAP Diversity Plus: MyoF Assay (AID 2284267); details: primary human lung fibroblasts;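 note: total protein by SRB absorbance in parallel cultures as cytotoxicity measure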
Outline: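 Lung fibroblast cultures, 24 h post-dose; fix 10% TCA, stain 0.1% SRB, read 560 nm. Signal = total protein as cytotoxicity measure; fitted relative to DMSO negative control.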

[6] = read-out: Matrix Metallopeptidase 1 (MMP1), MMP1 (gene 4312); experiment: BSK_MyoF_MMP1: BioMAP Diversity Plus: MyoF Assay for Matrix Metallopeptidase 1 (MMP1) Biomarker Activity (AID 2284268); details: primary human lung fibroblasts
Outline: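 Cells: human lung fibroblasts. Exposure: 24 h chemical dosing. Detection: ELISA for MMP1. Analysis: upward fitting against DMSO negative control.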

[7] = read-out: Matrix Metallopeptidase 3 (MMP3), MMP3 (gene 4314); experiment: BSK_BF4T_MMP3: BioMAP Diversity Plus: BF4T Assay for Matrix Metallopeptidase 3 (MMP3) Biomarker Activity (AID 2284271); details: primary human bronchial epithelial cells with fibroblasts
Outline: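 MMP-3 level read by ELISA after 24 h chemical exposure of bronchial epithelial cell/dermal fibroblast co-cultures, fitted upward relative to DMSO. Parallel cultures stained with 0.1% SRB after TCA fixation gauge overt cytotoxicity.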

[8] = read-out: Tissue plasminogen activator (tPA), PLAT (gene 5327); experiment: BSK_BF4T_tPA: BioMAP Diversity Plus: BF4T Assay for Tissue plasminogen activator (tPA) Biomarker Activity (AID 2284272); details: primary human bronchial epithelial cells with fibroblasts
Outline: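 tPA level quantified by ELISA at 24 h post-treatment in bronchial epithelial/dermal fibroblast co-cultures, gain of signal scored against DMSO baseline. Parallel cultures stained with 0.1% SRB (560 nm) to flag overt cytotoxicity.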

[9] = read-out: Plasminogen Activator Inhibitor-1 (PAI1), SERPINE1 (gene 5054); experiment: BSK_BF4T_PAI1: BioMAP Diversity Plus: BF4T Assay for Plasminogen Activator Inhibitor-1 (PAI1) Biomarker Activity (AID 2284273); details: primary human bronchial epithelial cells with fibroblasts
Outline: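 PAI-1 levels quantified by ELISA 24 h post-dosing in bronchial epithelial cell plus dermal fibroblast cultures. Signal gain referenced to DMSO baseline. Sulforhodamine B total-protein staining of parallel wells checked cytotoxicity.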

[10] = BSK_BF4T_SRB: Viability Assessment in the BioMAP Diversity Plus: BF4T Assay (AID 2284274); details: primary human bronchial epithelial cells with fibroblasts
Outline: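 Cytotoxicity measured as total protein: cells fixed with 10% TCA, stained with 0.1% SRB, read at 560 nm. Bronchial epithelial/dermal fibroblast co-culture, 24 h after dosing, with positive-direction fitting relative to DMSO.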

[11] = read-out: urokinase Plasminogen Activator (uPA), PLAU (gene 5328); experiment: BSK_BF4T_uPA: BioMAP Diversity Plus: BF4T Assay for urokinase Plasminogen Activator (uPA) Biomarker Activity (AID 2284275); details: primary human bronchial epithelial cells with fibroblasts
Outline: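 uPA levels measured by ELISA at 24 hours in BF4T cultures (bronchial epithelial cells plus dermal fibroblasts) and compared with DMSO; cytotoxicity tracked in parallel cultures by sulforhodamine B staining.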

[12] = read-out: Matrix Metallopeptidase 9 (MMP9), MMP9 (gene 4318); experiment: BSK_BF4T_MMP9: BioMAP Diversity Plus: BF4T Assay for Matrix Metallopeptidase 9 (MMP9) Biomarker Activity (AID 2284276); details: primary human bronchial epithelial cells with fibroblasts
Outline: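 MMP-9 levels were measured by ELISA after 24 h exposure of bronchial epithelial cell/dermal fibroblast co-cultures, with DMSO as baseline. Parallel cultures were stained with 0.1% SRB after TCA fixation, read at 560 nm, to flag overt cytotoxicity.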

[13] = read-out: Interleukin-8 (IL8), CXCL8 (gene 3576); experiment: BSK_IMphg_IL8: BioMAP Diversity Plus: IMphg Assay for Interleukin-8 (IL8) Biomarker Activity (AID 2284277); details: primary human endothelial cells with macrophages
Outline: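 IL-8 levels were measured by ELISA 24 h after dosing in primary human venular endothelial cell–macrophage cultures, referenced to DMSO; parallel SRB staining monitored overt cytotoxicity.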

[14] = read-out: Intercellular Adhesion Molecule 1 (ICAM1), ICAM1 (gene 3383); experiment: BSK_BE3C_ICAM1: BioMAP Diversity Plus: BE3C Assay for Intercellular Adhesion Molecule 1 (ICAM1) Biomarker Activity (AID 2284278); details: primary human bronchial epithelial cells;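 for outcome: cell-surface ICAM-1 protein level quantified by ELISA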
Outline: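 ELISA read-out of ICAM-1 on human lung bronchial epithelial primary cells, 24 h post-dosing; positive-direction curve fit, DMSO = baseline. SRB total-protein staining of parallel cultures flagged overt cytotoxicity.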

[15] = read-out: Interferon-inducible T-cell alpha chemoattractant (ITAC), CXCL11 (gene 6373); experiment: BSK_BE3C_ITAC: BioMAP Diversity Plus: BE3C Assay for Interferon-inducible T-cell alpha chemoattractant (ITAC) Biomarker Activity (AID 2284279); details: primary human bronchial epithelial cells
Outline: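 The assay measures I-TAC levels by ELISA in human primary bronchial epithelial cell cultures 24 hours after chemical treatment. Values reflect signal increase over the DMSO baseline.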

CD90, THY1 (gene 7070) = experiment: BSK_BF4T_CD90: BioMAP Diversity Plus: BF4T Assay for CD90 Biomarker Activity (AID 2284262); details: primary human bronchial epithelial cells with fibroblasts
Outline: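 CD90 levels by ELISA after 24 h treatment of human bronchial epithelial cell/dermal fibroblast cultures, analysed versus DMSO. Overt cytotoxicity checked in parallel cultures by sulforhodamine B staining.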

[16] = read-out: TIMP metallopeptidase inhibitor 1 (TIMP1), TIMP1 (gene 7076); experiment: BSK_MyoF_TIMP1: BioMAP Diversity Plus: MyoF Assay for TIMP metallopeptidase inhibitor 1 (TIMP1) Biomarker Activity (AID 2284269); details: primary human lung fibroblasts
Outline: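 TIMP-1 levels were determined by ELISA in human lung fibroblasts treated for 24 h. DMSO served as negative control and baseline for upward curve fitting.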

With CCO[Si](CCC(F)(F)C(F)(F)C(F)(F)C(F)(F)C(F)(F)C(F)(F)F)(OCC)OCC the outcome [1] was “inactive”, the outcome [2] was “inactive” and the outcome [3] was “inactive”. The outcome [4] was “inactive”, the outcome (Decorin, DCN (gene 1634)) was “inactive” and the outcome (KRT18 (gene 3875)) was “inactive”. For the same molecule, the outcome [5] was “inactive”, the outcome [6] was “inactive” and the outcome [7] was “inactive”. The outcome [8] was “inactive”, the outcome [9] was “inactive” and the outcome [10] was “inactive”. For the same molecule, the outcome [11] was “inactive”, the outcome [12] was “inactive” and the outcome [13] was “inactive”. For the same molecule, the outcome [14] was “inactive” and the outcome [15] was “inactive”.

In the case of C=C(C)C(=O)OCC(F)(F)C(F)(F)C(F)(F)F, the outcome [1] is reported as “inactive”, the outcome [2] is reported as “inactive” and the outcome (CD90, THY1 (gene 7070)) is reported as “inactive”. For the same molecule, the outcome [4] was “inactive”, the outcome (Decorin, DCN (gene 1634)) was “inactive” and the outcome (KRT18 (gene 3875)) was “inactive”. For the same molecule, the outcome [5] was “inactive”, the outcome [7] was “inactive” and the outcome [8] was “inactive”. For the same molecule, the outcome [9] was “inactive”, the outcome [10] was “inactive” and the outcome [11] was “inactive”. The outcome [12] was “inactive”, the outcome [13] was “inactive” and the outcome [14] was “inactive”. For the same molecule, the outcome [15] was “inactive”.

For FC(F)(F)C(F)(F)CNCC(F)(F)C(F)(F)F, the outcome [1] was “inactive”, the outcome [2] was “inactive” and the outcome [4] was “inactive”. For the same molecule, the outcome (Decorin, DCN (gene 1634)) was “inactive”, the outcome (KRT18 (gene 3875)) was “inactive” and the outcome [5] was “inactive”. For the same molecule, the outcome [6] was “inactive”, the outcome [7] was “inactive” and the outcome [8] was “inactive”. The outcome [9] was “inactive”, the outcome [10] was “inactive” and the outcome [11] was “inactive”. The outcome [12] was “inactive”, the outcome [13] was “inactive” and the outcome [14] was “inactive”. For the same molecule, the outcome [15] was “inactive”.

For OCCCC(F)(F)C(F)(F)C(F)(F)C(F)(F)C(F)(F)C(F)(F)C(F)(F)F, the AC50 [1] was 23.7 µM (active) and 34 µM (active), the AC50 [2] was 58.5 µM (active) and the outcome [2] was “inactive”. For the same molecule, the AC50 [4] was 51.6 µM (active) and 55.4 µM (active), the AC50 (Decorin, DCN (gene 1634)) was 51.2 µM (active) and 52.2 µM (active) and the AC50 (KRT18 (gene 3875)) was 23.7 µM (active) and 47.1 µM (active). For the same molecule, the AC50 [5] was 44.8 µM (active) and 56.2 µM (active), the AC50 [16] was 54.9 µM (active) and 47.5 µM (active) and the AC50 [7] was 57.5 µM (active) and 32.4 µM (active). For the same molecule, the AC50 [8] was 56.6 µM (active) and 47.7 µM (active), the AC50 [9] was 47.5 µM (active) and 39.4 µM (active) and the AC50 [10] was 51 µM (active) and 53.6 µM (active). For the same molecule, the AC50 [11] was 47.8 µM (active) and 45.7 µM (active), the AC50 [12] was 44.8 µM (active) and 55.3 µM (active) and the AC50 [13] was 47.5 µM (active). The outcome [13] was “inactive”, the AC50 [14] was 53.8 µM (active) and 51.3 µM (active) and the AC50 [15] was 45.9 µM (active) and 46.9 µM (active).

In the case of O=C(O)C(F)(F)C(F)(F)OC(F)(F)F, the outcome [1] is reported as “inactive”, the outcome [2] is reported as “inactive” and the outcome [3] is reported as “inactive”. The outcome [4] was “inactive”, the outcome (Decorin, DCN (gene 1634)) was “inactive” and the outcome (KRT18 (gene 3875)) was “inactive”. For the same molecule, the outcome [5] was “inactive”, the outcome [6] was “inactive” and the outcome [16] was “inactive”. For the same molecule, the outcome [7] was “inactive”, the outcome [8] was “inactive” and the outcome [9] was “inactive”. The outcome [10] was “inactive”, the outcome [11] was “inactive” and the outcome [12] was “inactive”. The outcome [13] was “inactive”, the outcome [14] was “inactive” and the outcome [15] was “inactive”.

With C=C(C)C(=O)OCC(F)(F)C(F)(F)C(F)(F)C(F)(F)C(F)(F)C(F)(F)C(F)(F)F the outcome [1] was “inactive”, the outcome [2] was “inactive” and the outcome [3] was “inactive”. For the same molecule, the outcome [4] was “inactive”, the outcome (Decorin, DCN (gene 1634)) was “inactive” and the outcome (KRT18 (gene 3875)) was “inactive”. The outcome [5] was “inactive”, the outcome [7] was “inactive” and the outcome [8] was “inactive”. For the same molecule, the outcome [9] was “inactive”, the outcome [10] was “inactive” and the outcome [11] was “inactive”. The outcome [12] was “inactive”, the outcome [13] was “inactive” and the outcome [14] was “inactive”. The outcome [15] was “inactive”.
